Results on four compounds are retold here after PubChem BioAssay.

Assay [1] in a line: growth inhibition of DIPG glioma cells, dose response, cell-based, SU-DIPG-XIII, MIPE4.0, CellTiter-Glo, qHTS (AID 1347061; cut-off not given, nearly all actives have AC50 up to about 37 µM;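 also: cells exposed to compound for 48 hours before readout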). The conditions noted are these: SU-DIPG-XIII viability, CellTiter-Glo ATP luminescence.
Assay [2] is described as follows: growth inhibition of DIPG glioma cells, dose response, cell-based, JHH-DIPG-1, MIPE4.0, CellTiter-Glo, qHTS (AID 1347062; cut-off not given, nearly all actives have AC50 up to about 27 µM;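 as to AC50: cells exposed to compound for two days before readout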). Conditions: JHH-DIPG-1 viability, CellTiter-Glo ATP luminescence.
A short description of assay [3]: viability loss in pontine glioma line – cell-based, SU-DIPG-XXV, MIPE5.0, CellTiter-Glo, qHTS, dose response (AID 1347065; cut-off not given, nearly all actives have AC50 up to about 26 µM;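 also: cells exposed to compound for 48 hours before ATP readout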). The conditions noted are these: CellTiter-Glo ATP luminescence.
Assay [4] can be described thus: SU-DIPG-XXV glioma cell viability, MIPE5.0 library, qHTS (AID 1347068; cut-off not given, nearly all actives have IC50 up to about 30 µM).
Assay [5] in a line: sensitizers of A549 cells to miR-34 induction, primary screen, imaging, A549 dox-inducible miR-34, nuclei and caspase counts (AID 1347080;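 active = compounds whose cell count with miR-34 switched on is under 0.7 times the count with it off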). Conditions: A549 miR-34 inducible, Hoechst nuclei count, 48 h.
Assay [6] in a line: modifiers of HSF1 nuclear foci, imaging, Selleck Cancer Library (AID 1347162; in the data active = plate-normalised HSF1 focus index below about 0.46). The conditions noted are these: human cells, at 10 µM; SSMD: measured here: HSF1 foci SSMD mean; cell count: measured here: cell number; plate-normalised HSF1 focus index: stronger effect = lower value.
Assay [7] can be described thus: survival rescue of mitochondrial mutant cells in low glucose, primary screen, MELAS cybrids, Rieske KO mouse fibroblasts, CellTiter-Glo (AID 1508586;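 active = mean z-score across replicates of 1.96 or higher in either the MELAS or the Rieske mutant cell line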;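 also: z relative to plate mean and SD of compound and empty wells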).
The nature of assay [8]: ovarian cancer cell viability with rucaparib, profiling panel, oncology-focused library, rucaparib conditional (AID 1508598). The conditions noted are these: patient-derived ovarian cancer cells, CellTiter-Glo viability, 144 h, stronger effect = lower value.
Assay [9] is described as follows: SU-DIPG-VI glioma cell viability, MIPE4.0 library, CellTiter-Glo luminescence, qHTS (AID 1347066; cut-off not given, nearly all actives have AC50 up to about 30 µM;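 also: cells exposed to compound for 48 hours before readout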). Conditions: CellTiter-Glo ATP luminescence.
A short description of assay [10]: JHH-DIPG-1 glioma cell viability, MIPE5.0 library, CellTiter-Glo luminescence, qHTS (AID 1347067; cut-off not given, nearly all actives have AC50 up to about 26 µM;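 also: cells exposed to compound for 48 hours before readout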). Conditions: JHH-DIPG-1 glioma viability, CellTiter-Glo ATP luminescence.

Records with an inconclusive call do not appear. The source made the active and inactive calls.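 The calls were made as follows, unless noted: active = normalized viability below 100% at a tested concentration; inactive = the rest.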

As to `Cc1cnc(-c2cnc(NCCNc3ccc(C#N)cn3)nc2-c2ccc(Cl)cc2Cl)[nH]1`, the compound was called inactive in assay [1], in assay [2], in assay [3] and in assay [4]. Also, the fold change in assay [5] (stronger effect = lower value, cell number ratio, induced over uninduced) was 0.776 (inactive); in assay [5] (measured here: relative caspase fold change +Dox/-Dox), 0.884. For the same compound, the cell count came out at 2900 in assay [5] (measured here: total cells with miR-34 induction, stronger effect = lower value); 3740 in assay [5] (measured here: total cells without miR-34 induction); 7270 in [6]. For the same compound, in assay [6], the SSMD is -0.145. Further, in [6], the plate-normalised HSF1 focus index was 0.999 (inactive). Also, the z-score in [7] (MELAS cybrid survival, CellTiter-Glo 48 h, stronger effect = higher value) is -0.0957 (inactive); in [7] (Rieske KO mouse fibroblast survival, CellTiter-Glo 72 h), -0.0886. In addition, the viability in assay [8] (at 0.000305 µM, OCI-C5x cells, with rucaparib 10 µM, 100% = cells with rucaparib alone) is 111% (inactive); in assay [8] (at 0.000305 µM, OCI-C5x cells, without rucaparib), 124% (inactive); in assay [8] (at 0.000305 µM, OCI-P5x cells, with rucaparib 20 µM, 100% = cells with rucaparib alone) it was 101% (inactive); in [8] (at 0.000305 µM, OCI-P5x cells, without rucaparib), 106% (inactive); in assay [8] (at 0.00122 µM, OCI-C5x cells, with rucaparib 10 µM, 100% = cells with rucaparib alone), 108% (inactive); in assay [8] (at 0.00122 µM, OCI-C5x cells, without rucaparib), 122% (inactive). The viability in assay [8] (at 0.00122 µM, OCI-P5x cells, with rucaparib 20 µM, 100% = cells with rucaparib alone) is 101% (inactive); in assay [8] (at 0.00122 µM, OCI-P5x cells, without rucaparib) it was 106% (inactive); in assay [8] (at 0.00488 µM, OCI-C5x cells, with rucaparib 10 µM, 100% = cells with rucaparib alone) it was 118% (inactive); in [8] (at 0.00488 µM, OCI-C5x cells, without rucaparib), 114% (inactive); in assay [8] (at 0.00488 µM, OCI-P5x cells, with rucaparib 20 µM, 100% = cells with rucaparib alone), 98% (active); in assay [8] (at 0.00488 µM, OCI-P5x cells, without rucaparib) it was 99% (active). Moreover, the viability in assay [8] (at 0.0195 µM, OCI-C5x cells, with rucaparib 10 µM, 100% = cells with rucaparib alone) is 126% (inactive); in assay [8] (at 0.0195 µM, OCI-C5x cells, without rucaparib), 129% (inactive); in assay [8] (at 0.0195 µM, OCI-P5x cells, with rucaparib 20 µM, 100% = cells with rucaparib alone), 88.1% (active); in assay [8] (at 0.0195 µM, OCI-P5x cells, without rucaparib) it was 102% (inactive); in assay [8] (at 0.0781 µM, OCI-C5x cells, with rucaparib 10 µM, 100% = cells with rucaparib alone), 113% (inactive); in assay [8] (at 0.0781 µM, OCI-C5x cells, without rucaparib) it was 116% (inactive). In addition, the viability in assay [8] (at 0.0781 µM, OCI-P5x cells, with rucaparib 20 µM, 100% = cells with rucaparib alone) was 102% (inactive); in assay [8] (at 0.0781 µM, OCI-P5x cells, without rucaparib), 99.7% (active); in assay [8] (at 0.313 µM, OCI-C5x cells, with rucaparib 10 µM, 100% = cells with rucaparib alone), 127% (inactive); in assay [8] (at 0.313 µM, OCI-C5x cells, without rucaparib), 127% (inactive); in [8] (at 0.313 µM, OCI-P5x cells, with rucaparib 20 µM, 100% = cells with rucaparib alone), 93.1% (active); in [8] (at 0.313 µM, OCI-P5x cells, without rucaparib), 99.5% (active). Further, the viability was 121% (inactive) in assay [8] (at 1.25 µM, OCI-C5x cells, with rucaparib 10 µM, 100% = cells with rucaparib alone); 115% (inactive) in assay [8] (at 1.25 µM, OCI-C5x cells, without rucaparib); 93.8% (active) in [8] (at 1.25 µM, OCI-P5x cells, with rucaparib 20 µM, 100% = cells with rucaparib alone); 91.8% (active) in [8] (at 1.25 µM, OCI-P5x cells, without rucaparib); 80.9% (active) in [8] (at 5 µM, OCI-C5x cells, with rucaparib 10 µM, 100% = cells with rucaparib alone); 133% (inactive) in assay [8] (at 5 µM, OCI-C5x cells, without rucaparib). Besides, the viability in [8] (at 5 µM, OCI-P5x cells, with rucaparib 20 µM, 100% = cells with rucaparib alone) was 58.5% (active); in assay [8] (at 5 µM, OCI-P5x cells, without rucaparib), 78% (active).
On to `O=C(OCC#CCSc1nnc(-c2cccc3ccccc23)o1)c1cc2ccccc2s1`, for which the compound was called inactive in [1], in assay [2] and in assay [9].
With `CN(C)/[N+]([O-])=N/Oc1cc(ON[N+](=O)N2CCN(C(=O)c3cc(Cc4n[nH]c(=O)c5ccccc45)ccc3F)CC2)c([N+](=O)[O-])cc1[N+](=O)[O-]`, the concentration at half-maximal activity (AC50) in assay [1] was 20.9 µM (active); in assay [2] it was 13.2 µM (active). In addition, in assay [9], the compound was called inactive.
For the compound `O=C(O)CC/C=C\CC[C@@H]1[C@@H](N2CCCCC2)[C@@H](O)C[C@@H]1OCc1ccc(-c2ccccc2)cc1`, the compound was called inactive in [1], in [2], in assay [3], in assay [9], in assay [10] and in assay [4].
